Cycloheximide cs: counter-screen hit for Shiga toxin inhibitors, cycloheximide | cell reporter, cycloheximide protein synthesis inhibition counterscreen | max response, % | 300,000 tested, 12% active | AID 2314; in the data active means max response mostly above about 13%, no sharp cut-off; inactive means mostly below about 14%; further: read at 38.3 µM for the half of the compounds with a filed dose
SARS PLpro yeast: blocks SARS-CoV papain-like protease in a yeast assay; S. cerevisiae expressing SARS-CoV PLpro, growth rescue; Potency, µM (series often up to 32.9 µM), actives largely listed as activators; 330,000 tested, 0.19% active; AID 485353; further: nearly all actives have a fitted effect of over 55% in size
Shiga inhibitor: inhibitors of Shiga toxin in Vero cells; Vero cells, Shiga toxin protein synthesis inhibition reporter; inhibition, % at 38.7 µM; 290,000 tested, 9.2% active; AID 2315; in the data active means inhibition mostly above about 28%, no sharp cut-off; inactive means mostly below about 43%
NS1 function inh: blocks influenza NS1 protein function; Potency, µM (highest dose often 46.1 µM); 270,000 tested, 0.4% active; further: actives are rising curves; nearly all actives have a fitted effect of over 50% in size
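Growth recovery, yeast-based: influenza A NS1 expressed in S. cerevisiae causes slow growth, and suppressors are detected by OD600. The parent strain without NS1 is used as positive control.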
Large screens that a line does not name were inactive. A selection: hits, their analogues and other compounds. The true share with any hit is near 12%. Unless noted, the call rests on the fitted dose curve.

CCN(CC)CCCNc1nc(-n2nc(C)cc2C)nc2sc3c(c12)CC(C)(C)OC3	Cycloheximide cs 13.1
CC1CCN(C(=O)c2ccc3c(c2)NC(=O)/C(=C/c2ccccc2)S3)CC1	none
Cc1cc(NCc2ccccc2)nc(-c2ccccc2O)n1	none
CCCN(Cc1ccccc1)C(=O)Nc1ccc2c(c1)nnn2C	Cycloheximide cs 19, Shiga inhibitor 40
COc1cc(OC)cc(C(=O)Nc2ccc(C(=O)Nc3ccccc3OC)cc2)c1	none (no result: Cycloheximide cs, Shiga inhibitor, NS1 function inh)
O=C(NCCc1nc2ccccc2[nH]1)c1cc([N+](=O)[O-])cc([N+](=O)[O-])c1	none
Cc1ccc(NC(=O)Cc2noc3ccccc23)nc1	Cycloheximide cs 23, Shiga inhibitor 59
CC(C)c1nc2sc3c(SCC(=O)NCc4ccco4)ncnc3c2c2c1CCC2	none
CCc1c(C(=O)N/N=C/c2cccs2)nnn1-c1nonc1N	Cycloheximide cs 23.2, Shiga inhibitor 45.1
CC(/C=C/c1ccccc1F)=N\NC(=O)C(C)C	Cycloheximide cs 35, Shiga inhibitor 42
CCOc1ccc(NC(=O)CCC(=O)O)cc1	none
CC1Cc2ccccc2N1C(=O)CSC1=NCCS1 (centres undefined)	none
COc1cccc(-c2nn(C)c3sc(C(=O)NCc4ccc(C)o4)cc23)c1	Cycloheximide cs 23.3
N/C(=N\OC(=O)CCC1CCCC1)c1ccccc1	Cycloheximide cs 20
C=CCn1c(CNS(=O)(=O)c2ccc(Br)cc2)n[nH]c1=S	none
C=CCN1C(=O)C2(NNc3ccccc3O2)c2ccccc21 (centres undefined)	none
COc1ccc(-c2cn3c4c(sc3n2)CCCC4)cc1	Cycloheximide cs 36
CC(=O)n1nc(-c2ccccc2)nc1NCc1ccc(N(C)C)cc1	Cycloheximide cs 45, Shiga inhibitor 68
CS(=O)(=O)N(CC(=O)Nc1ccc2c(c1)OCO2)c1ccccc1	none
COc1ccc2nc(/N=C/c3cccc(OC)c3O)sc2c1	Cycloheximide cs 26
O=C(CSc1ncn[nH]1)NCc1ccccc1	none
CCOc1ccccc1CNC(=O)c1ccc(NC(=O)C2=CSCCO2)cc1	Cycloheximide cs 18.1
Clc1ccc(-c2csc(-c3ccno3)n2)cc1	Cycloheximide cs 22.9
CCOC(=O)C1=NN(C(C)=O)C2C(=O)N(CC)C(=O)C12 (centres undefined)	none
CCOc1ccc2nc(SCc3ccccc3C#N)sc2c1	Cycloheximide cs 71, Shiga inhibitor 174
CSc1ccc(S(=O)(=O)N2CCC(C(=O)NCc3ccco3)CC2)cc1	none
CCCCOC(=O)c1ccc(NC(=O)CSc2nncn2C)cc1	Cycloheximide cs 25
CC(=O)n1cc(/C=N/NC(=O)c2ccc(Cl)cc2)c2ccccc21	Cycloheximide cs 41, Shiga inhibitor 61
CCOc1ccc(NC(=O)CN2C(=O)NC3(CCCCCC3)C2=O)cc1	none (no result: Cycloheximide cs, Shiga inhibitor, NS1 function inh)
CC(C)(C)OC(=O)N1CCC(C(=O)Nc2ccc3c(c2)CCC3)CC1	none (no result: Cycloheximide cs, Shiga inhibitor, NS1 function inh)
COc1cccc(C(=O)N2CCCC(c3nc(-c4cccs4)no3)C2)c1 (centres undefined)	NS1 function inh inconclusive
CCOc1ccc(CN(C)C(=O)c2cccc(S(=O)(=O)N3CCCC3)c2)cc1OC	none (no result: Cycloheximide cs, Shiga inhibitor, NS1 function inh)
CCCCCCCCCCCCCCCCCCNC(=O)OCC(COP(=O)([O-])OCC[n+]1ccsc1)OC (centres undefined)	none (no result: Cycloheximide cs, SARS PLpro yeast, Shiga inhibitor)
N#C/C(C(=O)N1CCCCC1)=C1\Nc2ccccc2S1	Cycloheximide cs 37, Shiga inhibitor 58
CSc1cccc(NC(=O)/C=C/c2ccc(Cl)cc2)c1	Cycloheximide cs 39.9, Shiga inhibitor 51.1
COc1ccc(NS(=O)(=O)c2cccc(C(=O)NCC(c3ccco3)N(C)C)c2)cc1 (centres undefined)	none (no result: Cycloheximide cs, Shiga inhibitor, NS1 function inh)
CC(C)c1ccc(/C=C2\SC(=O)N(CC(=O)NC3C=CS(=O)(=O)C3)C2=O)cc1 (centres undefined)	Cycloheximide cs 12
O=C(CNc1cccc(S(=O)(=O)N2CCOCC2)c1)N1CCc2ccccc21	Cycloheximide cs 10, Shiga inhibitor 45
COc1ccc(-c2csc(NC(=O)c3cccs3)c2C(=O)O)cc1OC	Shiga inhibitor 28
O=C(COc1ccccc1F)Nc1ccc(-c2nc3ccccc3s2)cc1	none (no result: Cycloheximide cs, Shiga inhibitor, NS1 function inh)
O=C(c1ccc(F)cc1)c1ccc(N2CCCC2)cc1	Cycloheximide cs 63, Shiga inhibitor 151
O=C(c1cc2cc(Br)ccc2[nH]1)N1CCc2ccccc21	Cycloheximide cs 19
CCCCNC(=O)COCc1cc(-c2ccc3c(c2)OCO3)on1	Shiga inhibitor 47.1
COc1ccc(S(=O)(=O)N/N=C\c2ccc3c(c2)OCO3)c(OC)c1	none
COC(=O)Cc1c(C)c2ccc(OC(C)C)cc2oc1=O	Cycloheximide cs 48, Shiga inhibitor 96
Cc1ccc2c(C)c(C(=O)N3CCN(C4CCS(=O)(=O)C4)CC3)oc2c1C (centres undefined)	Cycloheximide cs 18
CCOc1ccc(N=c2scc(-c3ccccc3)n2CCO)cc1	Cycloheximide cs 29
CC(C)C(O)(C#CCN1CCCCCC1)c1ccccc1 (centres undefined)	Cycloheximide cs 14
O=C(N/N=C/C(Cl)=C\c1ccccc1)c1cnccn1	Cycloheximide cs 53, Shiga inhibitor 132
O=C(OCC(=O)N(Cc1ccccc1)C1CCS(=O)(=O)C1)c1cc2c(s1)CCCC2 (centres undefined)	none
O=C(COC(=O)c1cnccn1)Nc1ccccc1-c1ccccc1	none (no result: Cycloheximide cs, Shiga inhibitor, NS1 function inh)
CCOc1ccc(C2=NNC(c3cccnc3)=Nc3ccc(OC)cc32)cc1	none
COc1ccc(NC(=O)C2C3CC/C=C\CCC32)cc1 (centres undefined)	Cycloheximide cs 23.7, Shiga inhibitor 57.0
Cc1sc(NC(=O)c2ccco2)c(C(Nc2ccccn2)c2ccccc2)c1C (centres undefined)	Cycloheximide cs 13.3
CC(C)(C)OC(=O)C[C@H]1C/C=C\C[C@H](CC(=O)NCCO)C(=O)N[C@@H](Cc2ccccc2)COC1=O	none (no result: Cycloheximide cs, Shiga inhibitor, NS1 function inh)
CC(/C=N/Nc1nc2ccccc2[nH]1)=C\c1ccccc1	Cycloheximide cs 22.7
O=C(NNS(=O)(=O)c1ccc(F)cc1)c1cnn(-c2ccccc2)c1C(F)(F)F	none
N#CC1=C(C=Nc2ccccc2O)CCC1	none
CCOC(=O)C1CCCN(C(=O)c2cccs2)C1 (centres undefined)	none
CCOC(=O)N/N=C(/C)c1cccc(-n2cnnn2)c1	none (no result: NS1 function inh)
CCOC(=O)C1CCN(C(=O)c2cc3c(=O)n4cccc(C)c4nc3s2)CC1	none
O=C(NCc1cccnc1)c1ccc(COc2ccccc2Br)cc1	none (no result: NS1 function inh)
CC(C)CC(C(=O)O)N1C(=O)[C@@H]2[C@H](C1=O)[C@@H]1C[C@H]2C(Br)C1Br (some centres undefined)	none
CC(=O)Nc1cccc2c1Cc1ccccc1-2	Cycloheximide cs 41
Cc1ccc2[nH]c3c(c2c1)CN(C(=O)CN1CCCc2ccccc21)CC3	Cycloheximide cs 19.4, Shiga inhibitor 68.9
COc1ccc(/C=N/n2c(-c3n[nH]c4c3CCC4)n[nH]c2=S)cc1OC	NS1 function inh inconclusive
CCOC(=O)CNC(=O)CSc1nccn1Cc1ccco1	none
CS(=O)(=O)c1ccc2nc(NC(=O)c3ccccc3Br)sc2c1	Cycloheximide cs 37.3, Shiga inhibitor 70.2
COCCC1CCCCN1C(=O)c1cc(COc2ccc(C)nc2)on1 (centres undefined)	Cycloheximide cs 49
